Most compounds without a hit are left out; they make up all but 7.5% or so of the library.
Giardia FBPA inh = qHTS Assay for Inhibitors of Fructose-1,6-bisphosphate Aldolase from Giardia Lamblia; A8B2U2; 290,000 tested, 0.71% active; Potency, µM (titrated, usually from 59.6 µM), most hits filed as inhibitors; AID 2451, 2010; purified Giardia FBPA; note: nearly all actives have a fitted effect of over 55% in size
Target sequence (A8B2U2 whole entry, looked up): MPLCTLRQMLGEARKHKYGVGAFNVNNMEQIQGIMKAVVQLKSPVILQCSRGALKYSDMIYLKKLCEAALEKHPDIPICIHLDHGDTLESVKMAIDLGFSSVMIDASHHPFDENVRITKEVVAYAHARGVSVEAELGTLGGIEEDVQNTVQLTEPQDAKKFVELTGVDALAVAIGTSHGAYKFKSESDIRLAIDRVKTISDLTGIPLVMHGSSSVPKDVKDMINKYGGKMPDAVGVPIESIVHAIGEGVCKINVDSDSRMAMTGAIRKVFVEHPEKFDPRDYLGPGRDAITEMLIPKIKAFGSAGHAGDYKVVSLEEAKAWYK
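Giardia FBPA (40 nM reagent) was preincubated 10 min at RT with compound (up to 57.5 uM final), then substrate plus GAPDH/TPI/NAD/arsenate coupling system with diaphorase/resazurin was added; resorufin fluorescence (525/598 nm) was read after 20 min.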
HCMV inh = qHTS Assay for inhibitors of the human cytomegalovirus (HCMV); HFF cells, HCMV-luciferase reporter, 72 h; hits give low values; activity change, negative = inhibition, % at 57.5 µM; 410,000 tested, 4.5% active; AID 1259415, 2018; in the data active = activity change below about -60%; inconclusive = no clear call, values can overlap the other calls; inactive = above about -39%
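Inhibition of viral replication was scored as loss of reporter luminescence in HFFs infected with HCMV-luciferase (MOI 1 PFU/cell) for 72 h; compounds tested at 2 doses, normalized to buffer and Salinomycin controls.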
Vaccinia Venus = qHTS for Stage-Specific Inhibitors of Vaccinia Orthopoxvirus: Venus Reporter Primary qHTS. Vaccinia virus Venus reporter expression, fluorescence. Potency, µM (highest dose often 36.5 µM), usual class: inhibitors. 330,000 tested, 0.46% active. AID 720580, 2013; calls by dose curve; tested in A549 cells; note: nearly all actives have a fitted effect of over 30% in size
HCV inh = qHTS Assay for Inhibitors of Hepatitis C Virus (HCV); AID 651820, 2012; 340,000 tested, 3.4% active; Potency, µM (doses to about 41.8 µM), actives largely listed as inhibitors; Huh7.5.1 HCVcc-Cre infection, luciferase reporter, 44 h
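Infectious HCVcc-Cre (~0.5 moi) was added to cells just after compound, with cells seeded 4 h earlier at 1,000 per well. Luciferase activity after 44 h culture reported infection; substrate was incubated 15 min at room temperature before reading.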
VACV mCherry inh = qHTS for Stage-Specific Inhibitors of Vaccinia Orthopoxvirus: mCherry Reporter Primary qHTS. AID 720579, 2013. Vaccinia virus mCherry reporter infection, fluorescence. 310,000 tested, 0.63% active. Potency, µM (titrated, usually from 36.5 µM), usual class: inhibitors; calls by dose curve; tested in A549 cells; note: nearly all actives have a fitted effect of over 35% in size
FMDV inh = High Throughput Screening for Foot and Mouth Disease Virus Antivirals. FMDV antiviral cell-based qHTS. 410,000 tested, 1.2% active. Potency, µM (doses to about 57.9 µM), actives largely listed as inhibitors; calls by dose curve; tested in HEK293T cells; note: read-out not given here; nearly all actives have a fitted effect of over 45% in size
Numbers stand for hits; ! = repeats disagree. Unless noted, calls come from the whole dose curve; as a rule, active = well fitted curve in the direction sought with a large enough effect; inconclusive = small, poorly fitted or top-dose-only effect, or another doubt; inactive = no such curve, though single readings can be large; an effect the other way counts as inactive or inconclusive.

How did COc1cc(OC)cc(C(=O)N2CC(=O)Nc3ccccc32)c1 do in these assays?
Giardia FBPA inh: inactive; HCMV inh: inconclusive; Vaccinia Venus: inactive; HCV inh: inactive; VACV mCherry inh: inactive; FMDV inh: inactive

Results for Oc1ccc(-c2n[nH]c(C(F)(F)F)c2-c2ccccc2)c(O)c1 ?
Giardia FBPA inh: inactive; HCMV inh: -82; Vaccinia Venus: inconclusive; HCV inh: 5.6µM; VACV mCherry inh: inconclusive; FMDV inh: 20µM

How did COc1ccc(OC)c(NC(=O)c2cc3cc4ccc(C)cc4nc3s2)c1 do in these assays?
HCMV inh: inactive; Vaccinia Venus: inactive; VACV mCherry inh: inactive; FMDV inh: inactive

How did C#CCOc1ccc(C2C3=C(COC3=O)Nc3cc4c(cc32)OCO4)cc1OC (stereo not drawn) do in these assays?
Giardia FBPA inh: inactive; HCMV inh: -82; Vaccinia Venus: inconclusive; HCV inh: inactive; VACV mCherry inh: inconclusive; FMDV inh: inactive

What do the screens show for `CC(=O)N1CCc2cc(Br)cc(S(=O)(=O)N3CCN(c4cccc(C(F)(F)F)c4)CC3)c21`?
HCMV inh: inactive; Vaccinia Venus: inactive; VACV mCherry inh: inactive; FMDV inh: inactive

Results for CO[C@H]1[C@H](NC(=O)c2ccco2)c2ccccc2C12CCN(Cc1cnc(N(C)C)s1)CC2 ?
Vaccinia Venus: inactive; VACV mCherry inh: inactive; FMDV inh: inactive

How did CC1CC1C(=O)OCC(=O)Nc1cccc(Br)c1 (stereo not drawn) do in these assays?
HCMV inh: inactive; Vaccinia Venus: inactive; HCV inh: inactive; VACV mCherry inh: inactive; FMDV inh: inactive

How did O=[N+]([O-])c1cc([N+](=O)[O-])c2cccnc2c1Oc1ccccc1O do in these assays?
Giardia FBPA inh: inactive; HCMV inh: inactive; Vaccinia Venus: inactive; HCV inh: inconclusive; VACV mCherry inh: inconclusive; FMDV inh: 15.8µM

What do the screens show for `CCN=C(N/N=C/c1ccc([N+](=O)[O-])cc1)SC`?
Giardia FBPA inh: inactive; HCMV inh: inactive; HCV inh: inactive; FMDV inh: inactive

What do the screens show for `Cc1ccc(C(=O)COC(=O)c2cc(-c3ccc(Cl)cc3)nc3ccccc23)cc1`?
HCMV inh: inactive; Vaccinia Venus: inactive; VACV mCherry inh: inactive; FMDV inh: inactive

Results for COc1cc(CC(=O)Nc2nc(-c3ccccc3)c(C(C)=O)s2)cc(OC)c1OC ?
Giardia FBPA inh: inactive; HCMV inh: inactive; Vaccinia Venus: inactive; HCV inh: 12.6µM; VACV mCherry inh: inactive; FMDV inh: inactive

Results for O=C(CSc1nc2ccccc2c(=O)n1-c1ccccc1)N1CCC1 ?
Giardia FBPA inh: inactive; HCMV inh: inactive; Vaccinia Venus: inactive; HCV inh: inactive; VACV mCherry inh: inactive; FMDV inh: inactive

Results for CC(C)=C1C(=O)NN(c2ccc(F)c(Cl)c2)C1=O ?
Giardia FBPA inh: inactive; HCMV inh: inactive; Vaccinia Venus: inactive; VACV mCherry inh: inactive; FMDV inh: inactive

What do the screens show for `COc1ccccc1N1CCN(Cc2cc(=O)c(OCC(=O)NC(C)C)co2)CC1`?
HCMV inh: inactive; HCV inh: inactive; FMDV inh: inactive

How did Cc1ccc(Nc2nnc(-c3ccc(N4CCOCC4)c([N+](=O)[O-])c3)c3ccccc23)cc1 do in these assays?
Giardia FBPA inh: inactive; HCMV inh: -89; Vaccinia Venus: inactive; HCV inh: 25µM; VACV mCherry inh: inactive; FMDV inh: inactive

What do the screens show for `Cc1ccc(C(=O)Nc2ccc3nccnc3c2)cc1`?
Giardia FBPA inh: inactive; HCMV inh: inactive; Vaccinia Venus: inactive; HCV inh: inactive; VACV mCherry inh: inactive; FMDV inh: inactive

Results for CCC(=O)Nc1nc2ccccc2n1Cc1ccc(Cl)cc1 ?
Giardia FBPA inh: inactive; HCMV inh: -76.2; HCV inh: inconclusive; FMDV inh: inconclusive

Results for O=C(CCN1CCN(C(c2ccccc2)c2ccccc2)CC1)N/N=C/c1ccc(O)cc1O ?
Giardia FBPA inh: inactive; HCMV inh: inactive; Vaccinia Venus: inconclusive; HCV inh: 7.9µM; VACV mCherry inh: 20µM; FMDV inh: inactive

From PubChem
